# bovine MsrA act = activators of bovine methionine sulfoxide reductase A. purified bovine MsrA, absorbance read-out. activation, % at 10.6 µM. 0.3% of 360,000 active. AID 602163; in the data active = activation above about 7.5%;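 note: 0% = vehicle and 100% = reference activator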
# NadD block = inhibitors of Staphylococcus aureus NadD; purified NadD enzyme, colorimetric absorbance read-out; inhibition, % at 20 µM; 0.78% of 360,000 active; in the data active = inhibition above about 26%
# rCAG binder = binds r(CAG) RNA repeats. r(CAG) RNA repeat, TO-PRO-1 dye displacement fluorescence. 1.3% of 370,000 active. inhibition, % at 3 µM;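 active = inhibition above the plate cutoff, the mean of all test compounds on that plate plus 3 SD, cut at about 35% in these data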;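 note: 0% = DMSO alone and 100% = 100 µM mitoxantrone as full dye displacement; higher means more dye released from RNA so lower well fluorescence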
# MsrA inh = bovine MsrA inhibition; 0.75% of 360,000 active; purified bovine MsrA, absorbance read-out; inhibition, % at 15.5 µM;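 note: 0% = vehicle wells with enzyme and 100% = reference inhibitor wells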
# MsrA inh confirm = bovine MsrA inhibition, confirmed; 41% of 2,300 active; purified bovine MsrA, absorbance read-out; inhibition, % at 15.5 µM; shares compounds with MsrA inh;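 note: coupled to thioredoxin reductase with NADPH and selenocystamine and DMSO as substrate; 0% = vehicle only and 100% = full effect of reference inhibitor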
# * = called active by the depositor; . = not tested or not shown. Rows were chosen to be rich in hits. Some 2.7% of all compounds tested hit in one or more screens of this group. Cut-off read from the data, not from the text of the source, unless noted: active = inhibition above about 4.5%; inactive = the rest.
SMILES,bovine MsrA act,NadD block,rCAG binder,MsrA inh,MsrA inh confirm
Cn1c(=O)c2c(nc(N/N=C/c3cccs3)n2C)n(C)c1=O,-3,-7,5,4.9*,5.7*
Fc1ccc(/C=C/c2nnc(-c3cccs3)o2)cc1,-5,-6,-1,5.2*,2
O=Cc1c(-c2ccc(F)cc2)nc2ccccn12,-1,4,2,9.1*,3
O=C1OC[C@@H]2CCCN2C(=O)[C@@H](CC(=O)N(CCO)Cc2ccccc2)C/C=C\C[C@H]1Cc1ccc(F)cc1,-5,-5,-7,0,.
O=C(Nc1ccc(Cl)cc1)C1Cc2c(-c3ccccc3Oc3ccccc3)ccnc2O1 (centres undefined),-4,7,6,0,.
CN(Cc1ccccc1)C(=O)CN1C(=O)NC2(CCCc3sccc32)C1=O (centres undefined),-2,-4,0,2,.
N#Cc1c(-c2ccc(Cl)cc2)c(C#N)c(=O)n(N)c1N,-4,1,-2,4.9*,3
Clc1ccc2c(-c3ccccc3)nc(-c3cccs3)nc2c1,-3,-3,2,0,.
O=C(c1ccc2snnc2c1)N1CCSCC1,-4,-4,1,0,.
CCOC(=O)C1CCCN(C(=O)c2ccc(F)c(Cl)c2)CC1 (centres undefined),-4,-2,0,-1,.
CCOC(=O)N1CCN(C(=O)C(CC(C)C)NS(=O)(=O)c2ccc(C)cc2)CC1 (centres undefined),-3,1,-2,0,.
O=[N+]([O-])c1cc(/C=N/n2cnnc2)ccc1N1CCCC1,-7,-7,2,7.7*,5.1*
COc1ccc2cc(C(=O)N/N=C/c3cc(OC)c(OC)c(OC)c3)[nH]c2c1,-8,2,2,5.8*,6.4*
Cc1ccc(CNC(=O)OC(C)(C)C)c(/C=C/S(=O)(=O)NC2CCCC2)c1,.,.,0,.,.
Cc1nc(/C=[N+](\[O-])C(C)(C)/C=N/O)n(O)c1C,-6,2,-4,6.7*,4.6*
CN1CCN(CC(=O)Nc2cc(N3CCOCC3)ccc2[N+](=O)[O-])CC1,-3,-4,-4,4.8*,0
COc1ccc(N2CCN(C(CNC(=O)CC(C)(C)C)c3ccc4c(c3)OCO4)CC2)cc1 (centres undefined),-2,-6,-9,0,.
O=C(NC(Cc1ccccc1)C(=O)O)/C(=C/c1cccc([N+](=O)[O-])c1)NC(=O)c1ccco1 (centres undefined),0,-2,8,-1,.
O=C(NNc1c(F)c(F)cc(F)c1F)c1ccc(Cl)nc1,-3,-2,-3,1,.
CCOC(=O)C1=NS(=O)(=O)NC(C)=C1,-5,-1,4,1,.
CN(c1ccccc1)S(=O)(=O)c1ccc(NC(=S)NC(=O)c2ccccc2)cc1,-12,-6,8,2,.
CCn1cc(/C=C(\NC(=O)c2ccccc2)C(=O)NCCCN2CCOCC2)c2ccccc21,-3,2,-3,4.7*,4
COCCCNC(=O)C[C@H]1C[C@@]2(C(=O)OC)C(=C[C@H](C3CCCC3)O[C@@H]2C)N(CCc2ccc(OC)c(OC)c2)C1=O,.,.,1,.,.
Cc1cc(N2C(=O)C(=O)/C(=C(/O)c3ccccc3)C2c2cccs2)no1 (centres undefined),-5,-4,1,1,.
O=C(COC(=O)c1cc(S(=O)(=O)NCc2ccccc2)ccc1O)c1cc2ccccc2o1,-3,22,26,4.8*,3
SMILES,bovine MsrA act,NadD block,rCAG binder,MsrA inh,MsrA inh confirm
C#CCNC(=O)C[C@H]1C[C@@]2(C(=O)OC)C(=C[C@H](COCc3ccccc3)O[C@@H]2C)N(CCCCCCCC)C1=O,.,.,4,.,.
O=C(O)c1cc(N=Nc2c(O)ccc3ccccc23)cc(C(=O)O)c1,-4,10,-1,1,.
Cc1cccc(C)c1OCC(=O)NNC(=O)CCNC(=O)c1ccco1,-2,0,0,1,.
CCOC(=O)c1c(SCCN2CCCC2)n(-c2ccccc2)c(=S)n(-c2ccccc2)c1=O,-10,1,7,3,.
Oc1ccc(/C=C/c2cc(O)cc(O)c2)cc1,-2,-5,3,1,.
O=C(Nc1nc(-c2nc3ccccc3s2)cs1)c1ccc(S(=O)(=O)N2CCOCC2)cc1,-8,27,8,5.0*,1
O=C(O)/C(=C\c1ccc(Cl)cc1)c1ccc(S(=O)(=O)N2CCCC2)s1,-15,2,27,0,.
CC(=O)c1c(C)[nH]c(C2=NNC(=NCc3ccccc3)SC2)c1C,-11,11,13,5.0*,2
Cc1[nH]n(-c2ccccc2)c(=O)c1N=Nc1cccc([N+](=O)[O-])c1,-1,-3,4,2,.
O=C(N/N=C/c1sc(=O)n(-c2ccccc2)c1Cl)c1ccncc1,-1,0,-2,7.5*,4.8*
O=c1[nH]c(/C=C\c2cccs2)nc(O)c1[N+](=O)[O-],-5,10,3,5.3*,3
CCN(C(=O)CCS(=O)(=O)c1ccc(Br)cc1)c1ccc2c(c1)OCO2,-2,4,-4,14*,7.3*
CC(=O)Nc1ccc(NC(=O)c2cc(-c3ccccc3)nc3ccccc23)cc1,-4,4,10,3,.
CC[C@]12c3[nH]c4ccccc4c3CCN1C(=O)C(CC(=O)NCCCn1ccnc1)C[C@@H]2C(=O)N1CCN(C(=O)c2ccco2)CC1 (some centres undefined),-2,2,-1,0,.
O=C1CC(c2ccccc2Oc2cccc(Cl)c2)C(n2cncn2)C(=O)C1C1NCCc2ccccc21 (centres undefined),-2,10,13,-2,.
CSc1ccc(CNC(=O)C2CCC(=O)N(Cc3cccc(F)c3)C2)cc1 (centres undefined),-3,-7,-5,-1,.
CC(C)(C)OC(=O)N1CCC(Cc2cc(-c3ccccc3)no2)(C(=O)O)CC1,-3,0,13,0,.
CCN(CC)c1ccc(/C=N/NC(=O)CNC(=O)/C=C/c2ccco2)cc1,-12,-1,6,6.3*,8.0*
Cc1ccc(NC(=O)c2cccc3c2-c2ccccc2C3=O)cc1C,-2,-4,18,1,.
OCCOCCn1c(-c2ccccc2)nc(=S)c2c1CCCC2,-7,0,3,5.9*,4
CCOC(=O)/C(C#N)=C1/C=CN(C)C=N1,-7,-8,0,7.4*,5.7*
COC(=O)/C(C(C)=O)=C(\C=C\N(C)C)N(C)C,-6,3,-1,3,.
Cc1ccc(Nc2n[nH]c(C)c2[N+](=O)[O-])cc1C,-8,-8,1,11*,8.2*
COc1cccc(/C=C2\SC(N3CCC(C)CC3)=NC2=O)c1OC,-4,0,-2,5.9*,4
CC(/C=C/c1ccc2c(c1)OCO2)=N/NC(=O)c1ccncc1,-7,-2,-1,5.6*,8.6*
SMILES,bovine MsrA act,NadD block,rCAG binder,MsrA inh,MsrA inh confirm
Cc1nc2c(o1)C(=O)c1ccccc1C2=Nc1ccccc1,-2,-4,1,8.9*,15*
CC(=O)c1ccc(Nc2ccc([N+](=O)[O-])c3nonc23)cc1,3,-4,6,7.0*,4
NC(=O)COc1ccc2oc(=O)cc(-c3cc4ccccc4o3)c2c1,-4,2,14,23*,20*
CN(C)c1ccc(/C=N/NC(=O)C(=O)N2CCCCCC2)cc1,-4,-1,-2,4.7*,5.9*
C=CC(=O)Nc1cccc(Oc2ccnc(Nc3ccc(N4CCN(C)CC4)cc3)n2)c1,-5,15,1,1,.
CCc1cc2c(=O)c(-c3nc4ccccc4n3C)c(C)oc2c(CN2CCN(CCO)CC2)c1O,-8,1,-3,5.2*,3
